KDM4E inh: qHTS Assay for Inhibitors of Human Jumonji Domain Containing 2E (JMJD2E). JMJD2E catalytic domain, FDH-coupled NADH fluorescence (FDH is formaldehyde dehydrogenase). Potency, µM (highest dose often 57.1 µM), for inactives: at the highest dose activity change, negative = inhibition, most hits filed as inhibitors. 230,000 compounds, 1.6% hits; active = well fitted inhibition curve with a large enough effect, not every such curve was filed as active; inconclusive = small, poorly fitted or top-dose-only effect, or another doubt; inactive = no such curve, though single readings can be large or run the other way;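 also: potency is read from the fitted curve at half-maximal effect; 0% = wells with enzyme and -100% = buffer wells without enzyme; nearly all actives have a fitted effect of over 50% in size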
NPSR antag: qHTS Assay for Antagonists of the Neuropeptide S Receptor: cAMP Signal Transduction; Q6W5P4; CHO-NPSR cells, cAMP TR-FRET, antagonist mode; Potency, µM (highest dose often 38.3 µM), for the others: at the top dose activity change, negative = inhibition, hits mostly inhibitors; 220,000 compounds, 1% hits; also: potency is read from the fitted curve at half-maximal effect; nearly all actives have a fitted effect of over 50% in size
ALDH1A1 block: qHTS Assay for Inhibitors of Aldehyde Dehydrogenase 1 (ALDH1A1) | 220,000 compounds, 7.3% hits | Potency, µM (titrated, usually from 75.3 µM), inactives show top-dose activity, negative = inhibition, hits mostly inhibitors | AID 1030, 2008 | Purified ALDH1A1, NADH fluorescence, propionaldehyde substrate | Aldehyde dehydrogenase 1A1 (Homo sapiens), P00352; active = well fitted inhibition curve with a large enough effect, not every such curve was filed as active; inconclusive = small, poorly fitted or top-dose-only effect, or another doubt; inactive = no such curve, though single readings can be large or run the other way;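 also: potency is read from the fitted curve at half-maximal effect; plate controls were no enzyme wells and a reference inhibitor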
FBPA coupling cs: qHTS Assay for Inhibitors of Fructose-1,6-bisphosphate Aldolase from Giardia Lamblia: Coupling assay counterscreen | coupling enzyme system counterscreen, AmpLite Red fluorescence | activity change, negative = inhibition, % at 58.2 µM, hits read low | 290,000 compounds, 0.67% hits | AID 2472, 2010; in the data active = activity change below about -30%
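Coupling enzymes only (glyceraldehyde-3-phosphate) + compound, at 57.5 uM final, 10 min RT; add substrate/coupling/AmpLite Red mix, 20 min RT; fluorescence ex 525/em 598 nm. Actives flag coupling-system interference.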
RGS12 GoLoco inh: qHTS Assay for Inhibitors of RGS12 GoLoco Motif Activity (Red Fluorophore); Guanine nucleotide-binding protein G(i) subunit alpha-1 (Homo sapiens), P63096; Gai1:RGS12 GoLoco peptide FP, rhodamine, 10 min; Potency, µM (titrated, usually from 61.6 µM), for the others: at the highest dose activity, negative = inhibition, most hits filed as inhibitors; 230,000 compounds, 0.44% hits; active = well fitted inhibition curve with a large enough effect, not every such curve was filed as active; inactive = no such curve, though single readings can be large or run the other way; also: potency is read from the fitted curve at half-maximal effect; nearly all actives have a fitted effect of over 30% in size
Target sequence (P63096 whole entry, looked up): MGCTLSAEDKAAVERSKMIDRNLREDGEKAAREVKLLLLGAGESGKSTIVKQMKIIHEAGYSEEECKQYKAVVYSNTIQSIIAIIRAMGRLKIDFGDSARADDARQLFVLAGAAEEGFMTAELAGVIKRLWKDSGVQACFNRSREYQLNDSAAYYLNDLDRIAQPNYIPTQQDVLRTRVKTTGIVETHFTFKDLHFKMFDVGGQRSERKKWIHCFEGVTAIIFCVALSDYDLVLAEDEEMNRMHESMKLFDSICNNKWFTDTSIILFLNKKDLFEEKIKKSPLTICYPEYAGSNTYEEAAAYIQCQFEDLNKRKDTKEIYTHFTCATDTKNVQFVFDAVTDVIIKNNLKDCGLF
Sfp inh: qHTS Assay for Inhibitors of Bacillus subtilis Sfp phosphopantetheinyl transferase (PPTase); Biochemical Sfp PPTase activity, qHTS; AID 1490, 2009; Potency, µM, for the others: largest response in the series, negative = inhibition, actives largely listed as inhibitors; 4'-phosphopantetheinyl transferase ffp (Bacillus subtilis), Q9F4F7; 310,000 compounds, 3.5% hits;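 also: the enzyme is Sfp with the accession as filed and its product quenches rhodamine fluorescence; potency is read from the fitted curve at half-maximal effect; 0% = enzyme reaction without inhibitor and -100% = no enzyme wells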
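Reaction rates are the 30-min fluorescence difference (ex 525, em 598 nm) in wells containing 15 nM Sfp, 5 uM rhodamine-CoA and 12.5 uM BHQ-2-YbbR at pH 7.6 with 10 mM MgCl2.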
* = called active by the depositor; ? = inconclusive; . = not tested or not shown; [ ] = dose if it differs, or a comment. This is a sample that favours compounds with a hit; in the whole collection about 8.5% have one here. Unless noted, calls follow the shape of the dose curve; as a rule, active = well fitted curve in the direction sought with a large enough effect; inconclusive = small, poorly fitted or top-dose-only effect, or another doubt; inactive = no such curve, though single readings can be large; an effect the other way counts as inactive or inconclusive. Unless noted, % is scaled to controls: 0 for no effect and ±100 for the full control effect.

SMILES | KDM4E inh | NPSR antag | ALDH1A1 block | FBPA coupling cs | RGS12 GoLoco inh | Sfp inh
Cc1ccc(C(=O)Nc2nc(-c3cccnc3)cs2)o1 | -1% | -9%[46.1 µM] | ? | 0 | 8% | -14%
COc1ccccc1Oc1c(NS(=O)(=O)c2ccc(C(C)(C)C)cc2)nc(-c2ncccn2)nc1OCCO | . | . | . | . | . | 56µM*
N#C/C(=C/c1ccc(-c2cc(C(=O)O)cc(C(=O)O)c2)o1)c1nc2ccccc2s1 | ? | -1% | -4% | 10 | 102% | 56µM*
Cc1ccc(S(=O)(=O)N/N=c2\oc3ccccc3cc2C(=O)Nc2cccc(C)c2)cc1 | 2% | -22% | 0.16µM* | 2 | -4% | -1%
COc1cc(-c2[o+]c3cc(O)cc(O)c3cc2O)cc(O)c1O | . | . | 6%[13.5 µM] | . | 5%[14.2 µM] | .
O=C(O)CN1C(=O)/C(=C/c2ccc(SCc3ccccc3)o2)SC1=S | ? | 17% | 3.5µM* | -55* | 115% | 14µM*
CC(=O)N1c2ccc(S(=O)(=O)NCCC(=O)N3CCC(C)CC3)cc2CC1C (stereo unspecified) | . | . | . | -2 | . | 12%
O=C(Cn1c(=O)n(Cc2ccco2)c(=O)c2cc(Cl)ccc21)NCC1CCCO1 (stereo unspecified) | -7% | ? | 25µM* | 1 | -2% | 40µM*
COc1cc(/C=C2/C(=O)ON=C2C)cc(Cl)c1O | . | . | . | -6 | . | -11%
Cc1oc2ccc(O)c(CN3CCOCC3)c2c1C(=O)c1ccc(Cl)cc1 | 1% | -30%[46.1 µM] | ? | -40* | 3% | 17%
CC(=O)C1=C(C)NC2(O)c3ccccc3C(=O)C12O (stereo unspecified) | 2% | 12% | 11µM* | -20 | -2% | -1%
O=C1C(Cl)=C(Nc2ccc3cn[nH]c3c2)C(=O)c2ccccc21 | 10µM* | 6.3µM* | . | -36* | 7.9µM* | 8.9µM*
CCc1nc(OCc2ccccc2)c2sc3nc4c(cc3c2n1)COC(C)(C)C4 | -2% | -2%[46.1 µM] | 0.79µM* | 0 | 3% | 9%
CCOCC(=O)Nc1ccc(OCc2ccccc2)cc1 | 1% | -9% | ? | 4 | 14% | 2%
O=C(CSc1ncccn1)N/N=C/c1cccc(OC2CSC2)c1 | 4% | -6% | ? | -3 | -3% | 2%
C=CCn1nnc2sc3c(c2c1=O)CCC(C)C3 (stereo unspecified) | 5% | -2%[46.1 µM] | 18µM* | 2 | 8% | -20%
O=C1OCCN1CCNCc1cn(-c2ccc(F)cc2)nc1-c1ccccc1Cl | 1% | 0% | ? | 2 | -6% | 8%
O=C(Nc1cccc(-n2cnnn2)c1)c1ccco1 | ? | 9%[46.1 µM] | 40µM* | -1 | -25% | -3%
COC(=O)/C=C/c1ccsc1NC(C)=O | 5% | -1% | -12% | 0 | 2% | 50µM*
O=[N+]([O-])c1cc2oc3c(c2c(C=NCc2ccncc2)c1O)CCCC3 | 28µM* | -49% | ? | -32* | 5% | ?
COc1ccc(-n2nc(N)c(C(N)=O)n2)cc1 | -5% | 25% | ? | -1 | 4% | 10%
O=C(CSc1nnc(COc2ccc(Br)cc2)o1)NC1CCCCC1 | . | . | . | 2 | . | 8%
COc1cccc(-n2nnc3c(=O)n(CC(=O)Nc4cc(C)on4)cnc32)c1 | 3% | 8% | ? | 2 | 9% | -2%
N#Cc1c(-c2ccc(Cl)cc2)cc(-c2cccs2)nc1SCC(=O)O | . | . | . | 15 | . | 40µM*
O=C(Oc1ccc(C(=S)N2CCOCC2)cc1)c1ccc(Br)cc1 | 0% | 14% | 10% | -1 | -5% | 1%
COc1cccc(/C=N/n2c(-c3n[nH]c4c3CCC4)n[nH]c2=S)c1O | 32µM* | 1% | ? | -4 | -1% | 25µM*

Assay outcomes from PubChem.
